# Source: PubChem BioAssay (National Center for Advancing Translational Sciences (NCATS))
# Only some compounds are listed: those with a hit (about 19% of all), similar ones and a draw of the others.
# TDP1 cell noCPT = qHTS for Inhibitors of human tyrosyl-DNA phosphodiesterase 1 (TDP1): qHTS in cells in absence of CPT. DT40 Tdp1-/- hTDP1 cells, no CPT, ATP luminescence, 48 h. Potency, µM (titrated, usually from 46.2 µM), for inactives: at the highest dose activity change, negative = growth inhibition, most hits filed as inhibitors. hit rate 15% among 420,000; also: nearly all actives have a fitted effect of over 55% in size
#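 Chicken DT40 Tdp1-/- cells complemented with human TDP1, screened without camptothecin (DMSO vehicle only), 400 cells/well. Compounds pin-transferred, cells incubated at 37 °C for at least 48 hr. Growth read as ATP-dependent luminescence (CellTiter-Glo, 30 min at RT).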
# TDP1 block = inhibitors of human tyrosyl-DNA phosphodiesterase TDP1; recombinant TDP1, AlphaScreen DNA substrate cleavage; Potency, µM (top dose mostly 130 µM), without a hit: at the highest dose activity change, negative = inhibition, hits mostly inhibitors; Q9NUW8; hit rate 0.28% among 350,000; AID 485290; also: nearly all actives have a fitted effect of over 40% in size
#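 Tdp1 1 nM final; 15 min RT w/ cpd; substrate 15 nM, 5 min; beads 10 ug/ml, 10 min; AlphaScreen read. Neg ctrl: no enzyme.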
# RORg inh = inhibitors of mouse ROR gamma transcriptional activity. Drosophila S2 Gal4-RORgamma UAS-luciferase reporter, 20 h. hit rate 5.4% among 310,000. P51450. Potency, µM (highest dose often 53.6 µM), inactives show at the top dose activity change, negative = inhibition, actives largely listed as inhibitors; also: nearly all actives have a fitted effect of over 60% in size
# Target sequence (P51450 whole entry, looked up, the tested form may be a part): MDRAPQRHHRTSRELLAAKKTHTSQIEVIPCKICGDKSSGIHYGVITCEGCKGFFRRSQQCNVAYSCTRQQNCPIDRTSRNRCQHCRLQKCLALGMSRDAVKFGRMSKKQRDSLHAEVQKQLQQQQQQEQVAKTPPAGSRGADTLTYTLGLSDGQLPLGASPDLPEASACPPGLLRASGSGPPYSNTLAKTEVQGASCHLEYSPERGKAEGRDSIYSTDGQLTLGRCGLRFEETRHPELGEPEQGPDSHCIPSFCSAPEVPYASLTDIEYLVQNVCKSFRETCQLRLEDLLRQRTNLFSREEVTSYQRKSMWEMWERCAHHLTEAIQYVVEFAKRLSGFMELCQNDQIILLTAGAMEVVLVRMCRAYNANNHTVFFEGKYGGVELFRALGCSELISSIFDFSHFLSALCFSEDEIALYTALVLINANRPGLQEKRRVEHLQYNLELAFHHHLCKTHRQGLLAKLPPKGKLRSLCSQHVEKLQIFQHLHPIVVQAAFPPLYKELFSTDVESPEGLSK
#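 Stably transfected Drosophila Schneider cells are the test system, with ROR gamma fused to Gal4 and luciferase under UAS control; luminescence is read after 20 hr of 700 uM copper sulfate induction at ambient temperature.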
# Gal4-VP16 FLuc = inhibits Gal4-VP16 luciferase reporter, ROR gamma counter-screen. Drosophila S2 Gal4-VP16 UAS-luciferase, luminescence, 20 h. Potency, µM (doses to about 53.6 µM), for the others: at the top dose activity, negative = inhibition, actives largely listed as inhibitors. hit rate 3.5% among 310,000. AID 2546;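 also: Gal4-VP16 expression switched on by copper sulfate through the metallothionein promoter; nearly all actives have a fitted effect of over 50% in size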
# TDP1 cell CPT = growth inhibition of DT40 Tdp1-/-;hTDP1 cells with camptothecin (screen for TDP1 inhibitors) | Potency, µM (series often up to 46.2 µM), without a hit: top-dose activity change, negative = growth inhibition, actives largely listed as inhibitors | chicken DT40 Tdp1-/-;hTDP1 cells + 20 nM CPT, ATP luminescence, 48 h | hit rate 12% among 420,000; also: nearly all actives have a fitted effect of over 55% in size
#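 Cell growth measured by CellTiter-Glo luminescence after a minimum 48 h, 37 C compound exposure with 20 nM CPT in Tdp1-knockout DT40 cells stably expressing hTDP1, seeded 400/well; qHTS titration format.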
# An asterisk follows results filed as active; u = inconclusive; x = no result shown; [ ] = remark or other dose. Calls follow the shape of the dose curve; as a rule, active = well fitted curve in the direction sought with a large enough effect; inconclusive = small, poorly fitted or top-dose-only effect, or another doubt; inactive = no such curve, though single readings can be large; an effect the other way counts as inactive or inconclusive. % is scaled to controls: 0 for no effect and ±100 for the full control effect; potency is read from the fitted curve at half-maximal effect.
SMILES,TDP1 cell noCPT,TDP1 block,RORg inh,Gal4-VP16 FLuc,TDP1 cell CPT
Cc1ccccc1-c1ccc2c(c1)O[C@H](CN(C)C(=O)C1CC1)[C@@H](C)CN([C@@H](C)CO)S2(=O)=O,-24%,x,x,x,-25%
Cc1ccc2nc(Nc3nc(-c4ccccc4)cc(=O)[nH]3)nc(C)c2c1,8.2µM*,4%,u,13µM*,13µM*
CCCn1c(SCC(=O)c2c(N)n(C3CC3)c(=O)[nH]c2=O)nnc1-c1ccncc1,5%,0%,x,x,1%
COc1ccc2[nH]c(=O)c(CN(CCO)S(=O)(=O)c3ccc4c(c3)OCCO4)cc2c1,u,1%,23%,-3%,u
COc1ccc(N2CC(C(=O)N3CCN(Cc4ccc5c(c4)OCO5)CC3)CC2=O)cc1 (stereo unspecified),u,x,u,-7%,12%
CC1CN(c2oc(Cc3cccc4ccccc34)nc2C#N)CC(C)O1 (stereo unspecified),u,9%,6%,1%,u
Cc1ccc(CNC(=O)CCCN2C(=O)c3cccnc3Oc3ccc(Cl)cc32)cc1,u,4%,x,x,u
c1ccc(CCNc2ncnc3c2nnn3Cc2ccccc2)cc1,-1%,4%,-42%,-27%,-26%
CCOC(=O)c1oc2c(c1C)-c1nn(Cc3ccc(Cl)cc3)cc1CC2,21µM*,5%,x,x,16µM*
C=CCNC(=O)CN1C(=O)NC(C)(c2ccc(OC)cc2)C1=O (stereo unspecified),-1%,-3%,-6%,-2%,23%
CN(C)CCCNC(=O)c1cccc(-c2ccc3nccn3c2)c1,-7%,x,x,x,25%
COc1ccc(/C=C/c2ccnc3ccccc23)cc1,32µM*,x,x,x,11µM*
O=C1OCC2=C1C(c1ccc3c(c1)OCO3)c1cc3c(cc1O2)OCO3 (stereo unspecified),2.3µM*,x,x,x,2.1µM*
CCc1cc(=O)oc2cc(C)cc(OC(=O)c3ccco3)c12,-23%,5%,u,-7%,u
CNc1ccc(Br)cc(C(=O)/C=C/c2ccc3c(c2)OCO3)c1=O,18µM*,-10%,-15%,0%,18µM*
CCOc1ccccc1NC(=O)c1ccc2oc(=O)c(S(=O)(=O)c3ccc(F)cc3)cc2c1,-19%,-2%,x,x,0%
CCCN(C(=O)c1cccs1)c1c(N)n(Cc2ccccc2)c(=O)[nH]c1=O,8%,1%,x,x,2%
CCOc1ccc(NC(=O)CCCn2nc(C)c3c(C)n(-c4ccccc4)nc3c2=O)cc1,21%,2%,-13%,-1%,-6%
C/C(=N\NC(=O)c1c(Br)c(C)nn1C)c1cccc(NC(=O)c2ccccc2F)c1,u,8%,-21%,-21%,14%
CCN(CC)CCNC(C(=O)OCCC(C)C)c1ccccc1 (stereo unspecified),5.3µM*,0%,-8%[10 µM],3%,9.4µM*
COc1cc(C(O)c2nc(/C=C/c3ccccc3)cs2)ccc1F (stereo unspecified),u,x,x,x,18µM*
CCc1cc2c(SCC(=O)NC(=O)c3cccn3C)ncnc2s1,u,0%,7%,-6%,5%
COc1cccc(/C=N/Nc2ccc(S(=O)(=O)O)cc2)c1O,5%,u,-24%,-14%,2%
CCOC(=O)N1CCN(Cc2nc3cc(NC(C)=O)ccc3n2CC)CC1,-1%,x,-1%,-4%,-8%
CC(C)(C)NC(=O)N1CCn2cccc2C1c1ccccc1F (stereo unspecified),u,9%,6%,7%,6%
SMILES,TDP1 cell noCPT,TDP1 block,RORg inh,Gal4-VP16 FLuc,TDP1 cell CPT
O=C1C(NS(=O)(=O)c2cccs2)=C(N2CCN(Cc3ccccc3)CC2)C(=O)c2ccccc21,16µM*,x,-17%,7%,u
Cc1cc(C)cc(NC(=O)CCc2c(C)nn(-c3ccc(N4CCCC4)nn3)c2C)c1,26µM*,6%,x,x,21µM*
CCOC(=O)c1c(NC(=O)CSc2ncnc3ccccc23)sc(C)c1C,15µM*,3%,-16%,2%,u
CCCNC(=O)C1(C)CCCN(C(=O)COc2ccc(C(C)(C)C)cc2)C1 (stereo unspecified),16µM*,x,x,x,29µM*
C#CCOCCOCCOCCNc1nc(N2CCN(C(=O)[C@H]([C@@H](C)CC)n3cc([C@@H](N)CC(C)C)nn3)CC2)nc(N2CCN(C(=O)[C@H](CCCCN)n3cc([C@@H](N)C(C)CC)nn3)CC2)n1 (stereo partly specified),-11%,4%,-21%,5%,-1%
CN(CC(=O)Nc1ccccc1Br)C(=O)c1ccc(-c2ccc(Cl)cc2)o1,u,2%,u,5.6µM*,u
CN=c1scc(-c2ccccc2F)n1/N=C/c1ccc(O)c(O)c1O,12µM*,10%,u,-72%,13µM*
CC(=O)Nc1cccc(-c2ccnc3c2CC(C)(C(=O)Nc2ccccc2)O3)c1 (stereo unspecified),u,x,x,x,-30%
NC(=S)N/N=C/c1ccc(-c2cccc([N+](=O)[O-])c2)o1,3.7µM*,8%,1µM*,4.5µM*,5.2µM*
CC(C)N=c1scc(-c2cccs2)n1/N=C/c1ccc(O)c(O)c1O,13µM*,12%,u,u,13µM*
O=C1C(=O)N(Cc2cccc([N+](=O)[O-])c2)c2ccccc21,0.92µM*,-6%,29%,-1%,0.65µM*
CCN(CCCNC(=O)c1cc2cc3cc(OC)ccc3nc2s1)c1cccc(C)c1,u,8%,x,x,-26%
COC(=O)c1cc(Sc2c(Cl)cccc2Cl)ccn1,2.3µM*,5%,u,6%[10 µM],-25%
CN1CCN(NS(=O)(=O)c2ccc(Cl)s2)CC1,-11%,11%,-12%,0%,2%
CCOC(=O)C1CCCN(C(=O)Cn2ncc3c4ccccc4n(Cc4ccc(F)cc4)c3c2=O)C1 (stereo unspecified),15µM*,5%,x,x,23µM*
CCn1c2c(c(=O)n3ncc(C(=O)Nc4cccc(Cl)c4C)c13)CN(Cc1ccc(OC)cc1)CC2,u,7%,x,x,21µM*
CCOc1ccc(N2C(=O)CC(NCCc3ccc(S(N)(=O)=O)cc3)C2=O)cc1 (stereo unspecified),-15%,3%,1%[10 µM],3%,-11%
COc1ccc(CC(=O)N2CCCC2)c(OC)c1,-7%,4%[0.0935 µM],-28%,15%,1%
COc1ccc(F)c(CN2CCC3(CCC(CNC(=O)c4cc(C)nn4C)O3)CC2)c1 (stereo unspecified),15µM*,x,x,x,u
